According to publication PMC5540273 (PLoS ONE, 2017):

Test system: CSNK1G2
Conditions: concentration: 1 μM, replicates: in singlicate; n = 1
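Also: KINOMEscan kinase panel screen.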

Compound	%Inh [%]
Cc1ccc(C)c(NC(=O)NC2CCN(c3ccnc(Nc4ccc(F)cc4)n3)C2)c1 (stereo not shown) [GSK1379720]	15
Cl.Cl.NCC(NC(=O)c1cc(-c2ccccc2)c(-c2ccnc3[nH]ccc23)s1)c1ccccc1 (stereo not shown) [GSK1321561]	89
CN(C)Cc1ccc(-c2ccc3c(Nc4ccc(Oc5ccccn5)cc4)ccnc3c2)o1 [GW567148]	0
COc1cccc(C(=O)Nc2cccc(Oc3ccc4nc(NC(=O)C5CC5)cn4n3)c2)c1	0
CNC(=O)c1ccccc1Nc1nc(Nc2ccc(N3CCOCC3)cc2)ncc1Cl.Cl [GSK1576028]	85
C[C@@H]1CC[C@@H](C(=O)Nc2ccccc2)CN1c1cc(-c2ccc3c(N)n[nH]c3c2)nc(N)n1 [GSK2286062]	8
Cn1cc(-c2ccc3c(c2)CCN3C(=O)Cc2cccc(Cl)c2)c2c(N)ncnc21 [GSK2606590]	0
FC(F)(F)c1ccc(/C=C/c2cncnc2Nc2ccc3[nH]c(Cc4ccccc4)nc3c2)cc1 [GW709199]	0
COc1cccc(NC(=O)NC2CCN(c3ccnc(Nc4cc(OC)c(OC)c(OC)c4)n3)C2)c1 (stereo not shown) [GSK1379763]	0
Fc1ccc(-c2ncn(C3CCNCC3)c2-c2ccnc(Oc3ccc(-c4ccccc4)cc3)n2)cc1 [SB-245391]	78
Oc1cc(Nc2ccnc3cc(I)ccc23)ccc1F [GW552771]	0
COC(=O)Nc1nc2ccc(Oc3ccc(NC(=O)Nc4cc(C(F)(F)F)ccc4F)cc3)cc2n1C.Cl [GW692089]	0
CC(=O)N1CCN(c2ccc(Nc3nccc(-c4sc(C(C)C)nc4-c4cccc(NS(=O)(=O)c5cccc(Cl)c5)c4)n3)cn2)CC1 [GSK1660437]	0
Cl.Cl.NCC(C(=O)Nc1cc(Br)c(-c2ccnc3[nH]ccc23)s1)c1ccccc1 (stereo not shown) [GSK1269851]	4
CC(C)(C)c1ccc2nccc(Nc3cccc(O)c3)c2c1 [GW856795]	0
NCCCC(NC(=O)c1cc(Br)c(-c2ccnc3[nH]ccc23)s1)c1ccccc1.O=C(O)C(F)(F)F.O=C(O)C(F)(F)F (stereo not shown) [GSK1287544]	97.2
Cl.c1ccc(-c2ccc3c(Nc4ccc5[nH]ncc5c4)ccnc3c2)nc1 [GW440137]	17
c1ccc(Oc2ccc(Nc3ccnc4cc(-c5ccc(CNCCN6CCOCC6)o5)ccc34)cc2)nc1 [GW567145]	0
O=C(Nc1cccc(Oc2ccc3nc(NC(=O)C4CC4)cn3n2)c1)c1ccccc1C(F)(F)F	0

Compound	%Inh [%]
CC(C)c1nc(-c2cccc(NS(=O)(=O)c3c(F)cccc3F)c2F)c(-c2ccnc(Nc3ccc(N4CCOCC4)nc3)n2)s1 [GSK2008607]	0
Nc1ncc(-c2cccnc2)c2scc(-c3ccc4c(c3)CCN4C(=O)Cc3ccccc3)c12 [GSK683281]	9
Cn1cc(-c2ccc3c(c2)CCN3C(=O)Cc2cccc(F)c2)c2c(N)ncnc21 [GSK2603358]	0
Cl.NC(=O)c1cccc(Nc2nccc(Nc3ccc(Oc4c(Cl)cccc4Cl)c(Cl)c3)n2)c1 [GW659009]	2
COCCOCCOc1cc2ncc3c4ccc(C#N)cc4[nH]c3c2cc1OC	24
COc1cccc(-c2ccc3c(NC(=O)C4CC4)n[nH]c3n2)c1 [SB-710903]	0
Nc1ncc(-c2ccc3nccc(-c4ccncc4)c3c2)cc1S(=O)(=O)N1CCOCC1 [GSK1627798]	0
Cc1ccc(C(=O)N2CC[C@@H](O)C2)cc1-n1c(C)cc(OCc2ccc(F)cc2F)c(Br)c1=O	0
O=C(O)C(F)(F)F.O=C(O)C(F)(F)F.O=c1[nH]ccc2nc(N[C@@H]3CCCNC3)nc(Nc3ccc(S(=O)(=O)N4CCOCC4)cc3)c12 [GSK2177277]	98.8
COc1cc(Nc2nccc(-c3c(-c4cccc(NC(=O)c5c(F)cccc5F)c4)nn4ncccc34)n2)cc(OC)c1OC [GSK327238]	0
COc1cccc(C2=C(Nc3ccc(Cl)c(C(=O)O)c3)C(=O)NC2=O)c1 [SB-390769]	0
Cc1ccc(C(=O)Nc2ccc(Nc3ccnc4cc(-c5nccs5)ccc34)cc2O)cc1.Cl [GW494702]	0
CCn1c(-c2nonc2N)nc2c(C#CC(C)(C)O)nc(OC[C@H](N)c3ccccc3)cc21 [GSK943949]	0
COC(=O)Nc1nc2cc(Oc3ccc(NC(=O)Nc4cc(C(F)(F)F)ccc4F)cn3)ccc2[nH]1.Cl.Cl [GW681170]	6
Cl.Cl.NCC(NCc1ccc(-c2ccnc3[nH]ccc23)s1)c1ccccc1 (stereo not shown) [GSK1321565]	0
O=c1[nH]cc(-c2ccc(N3CCOCC3)cc2)c2sc(-c3cn[nH]c3)cc12 [GSK2276055]	43
c1ccc(-c2cnc3nccnn23)cc1 [AH20685]	5
COc1cc(Nc2nccc(-c3c(-c4cccc(NC(=O)c5c(F)cccc5F)c4)nn4ccccc34)n2)cc(OC)c1OC [GSK323521]	31
